As usually defined, the inhibition is the change of the read-out against control, counted positive when it falls.

Assay [1] has as its target Sphingosine kinase 1 (Homo sapiens) (UniProt Q9NYA1). The following applies: at 1 µM.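 Also: mean SPHK1 inhibition value reported from the GSK PKIS kinase panel screen.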
For assay [2], the target named is T1, Sphingosine kinase 2 (Homo sapiens) (UniProt Q9NRA0).
T1 sequence (whole entry): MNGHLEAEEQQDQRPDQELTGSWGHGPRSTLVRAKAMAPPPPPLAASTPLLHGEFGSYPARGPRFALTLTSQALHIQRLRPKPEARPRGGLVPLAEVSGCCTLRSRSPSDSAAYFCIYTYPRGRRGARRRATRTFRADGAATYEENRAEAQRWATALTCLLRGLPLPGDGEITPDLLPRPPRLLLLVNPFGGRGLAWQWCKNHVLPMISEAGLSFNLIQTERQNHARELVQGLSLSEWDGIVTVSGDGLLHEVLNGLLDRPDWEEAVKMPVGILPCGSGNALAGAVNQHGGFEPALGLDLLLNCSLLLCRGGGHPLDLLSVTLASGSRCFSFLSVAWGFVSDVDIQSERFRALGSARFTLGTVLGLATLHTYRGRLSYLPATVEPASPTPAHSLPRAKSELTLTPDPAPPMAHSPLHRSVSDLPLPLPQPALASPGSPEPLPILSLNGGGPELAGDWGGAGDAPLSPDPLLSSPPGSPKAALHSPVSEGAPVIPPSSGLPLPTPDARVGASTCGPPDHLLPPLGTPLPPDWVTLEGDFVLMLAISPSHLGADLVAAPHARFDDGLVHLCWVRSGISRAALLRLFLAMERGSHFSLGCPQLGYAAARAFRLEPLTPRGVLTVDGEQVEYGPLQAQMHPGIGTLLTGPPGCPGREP
As to conditions: at 0.1 µM.

In assay [3] the target is T1, Sphingosine kinase 2 (Homo sapiens). As to conditions: at 1 µM.
For assay [4], the target named is Casein kinase II subunit alpha (Homo sapiens) (UniProt P68400). The following applies: at 0.1 µM.
Assay [5] shares this target. The following applies: at 1 µM.
In assay [6] the target is T2, Inhibitor of nuclear factor kappa-B kinase subunit alpha (Homo sapiens) (UniProt O15111).
T2 sequence (whole entry): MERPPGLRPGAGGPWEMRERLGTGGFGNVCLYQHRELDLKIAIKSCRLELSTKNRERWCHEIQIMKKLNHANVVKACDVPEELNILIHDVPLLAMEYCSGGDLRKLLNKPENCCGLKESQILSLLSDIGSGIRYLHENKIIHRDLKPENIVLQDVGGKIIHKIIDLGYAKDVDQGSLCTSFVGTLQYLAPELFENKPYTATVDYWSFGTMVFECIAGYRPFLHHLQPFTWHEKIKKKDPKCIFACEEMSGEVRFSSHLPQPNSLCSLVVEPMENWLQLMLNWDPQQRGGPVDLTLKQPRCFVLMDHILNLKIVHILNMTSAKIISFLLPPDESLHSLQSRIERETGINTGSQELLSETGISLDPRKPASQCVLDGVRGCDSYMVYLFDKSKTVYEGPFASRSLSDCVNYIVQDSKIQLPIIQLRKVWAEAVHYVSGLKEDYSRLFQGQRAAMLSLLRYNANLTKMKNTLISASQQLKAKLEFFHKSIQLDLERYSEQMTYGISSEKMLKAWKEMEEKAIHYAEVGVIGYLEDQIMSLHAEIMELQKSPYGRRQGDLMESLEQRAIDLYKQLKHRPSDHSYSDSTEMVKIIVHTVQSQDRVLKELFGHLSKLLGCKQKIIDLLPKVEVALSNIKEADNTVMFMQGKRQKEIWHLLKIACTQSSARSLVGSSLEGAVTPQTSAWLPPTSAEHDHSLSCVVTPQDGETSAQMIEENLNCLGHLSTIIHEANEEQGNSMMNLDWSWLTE
The following applies: at 0.1 µM.

Assay [7] deals with T2, Inhibitor of nuclear factor kappa-B kinase subunit alpha (Homo sapiens). As to conditions: at 1 µM.
The target of assay [8] is T3, Inhibitor of nuclear factor kappa-B kinase subunit beta (Homo sapiens) (UniProt O14920).
T3 sequence (whole entry): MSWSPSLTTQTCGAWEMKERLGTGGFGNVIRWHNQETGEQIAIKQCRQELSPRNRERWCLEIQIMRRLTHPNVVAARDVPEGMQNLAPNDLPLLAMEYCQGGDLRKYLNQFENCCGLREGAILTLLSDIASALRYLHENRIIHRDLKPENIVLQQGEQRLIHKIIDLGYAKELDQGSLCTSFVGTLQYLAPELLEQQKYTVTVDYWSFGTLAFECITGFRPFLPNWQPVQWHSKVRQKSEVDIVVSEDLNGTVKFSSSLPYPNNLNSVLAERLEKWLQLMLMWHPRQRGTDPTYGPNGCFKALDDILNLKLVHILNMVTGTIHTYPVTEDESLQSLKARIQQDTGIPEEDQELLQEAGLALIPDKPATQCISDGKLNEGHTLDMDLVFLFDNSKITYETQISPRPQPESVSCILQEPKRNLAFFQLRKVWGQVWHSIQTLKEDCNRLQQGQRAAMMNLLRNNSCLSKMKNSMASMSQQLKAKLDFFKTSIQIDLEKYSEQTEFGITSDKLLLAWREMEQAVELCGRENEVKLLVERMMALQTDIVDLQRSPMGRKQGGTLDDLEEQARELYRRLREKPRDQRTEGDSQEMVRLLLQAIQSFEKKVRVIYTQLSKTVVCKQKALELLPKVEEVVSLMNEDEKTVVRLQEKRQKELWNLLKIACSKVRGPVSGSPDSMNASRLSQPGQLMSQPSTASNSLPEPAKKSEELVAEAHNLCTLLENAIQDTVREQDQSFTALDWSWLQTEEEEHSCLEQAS
As to conditions: at 0.1 µM.

Assay [9] has as its target T3, Inhibitor of nuclear factor kappa-B kinase subunit beta (Homo sapiens). As to conditions: at 1 µM.
Assay [10] has as its target T4, Inhibitor of nuclear factor kappa-B kinase subunit epsilon (Homo sapiens) (UniProt Q14164).
T4 sequence (whole entry): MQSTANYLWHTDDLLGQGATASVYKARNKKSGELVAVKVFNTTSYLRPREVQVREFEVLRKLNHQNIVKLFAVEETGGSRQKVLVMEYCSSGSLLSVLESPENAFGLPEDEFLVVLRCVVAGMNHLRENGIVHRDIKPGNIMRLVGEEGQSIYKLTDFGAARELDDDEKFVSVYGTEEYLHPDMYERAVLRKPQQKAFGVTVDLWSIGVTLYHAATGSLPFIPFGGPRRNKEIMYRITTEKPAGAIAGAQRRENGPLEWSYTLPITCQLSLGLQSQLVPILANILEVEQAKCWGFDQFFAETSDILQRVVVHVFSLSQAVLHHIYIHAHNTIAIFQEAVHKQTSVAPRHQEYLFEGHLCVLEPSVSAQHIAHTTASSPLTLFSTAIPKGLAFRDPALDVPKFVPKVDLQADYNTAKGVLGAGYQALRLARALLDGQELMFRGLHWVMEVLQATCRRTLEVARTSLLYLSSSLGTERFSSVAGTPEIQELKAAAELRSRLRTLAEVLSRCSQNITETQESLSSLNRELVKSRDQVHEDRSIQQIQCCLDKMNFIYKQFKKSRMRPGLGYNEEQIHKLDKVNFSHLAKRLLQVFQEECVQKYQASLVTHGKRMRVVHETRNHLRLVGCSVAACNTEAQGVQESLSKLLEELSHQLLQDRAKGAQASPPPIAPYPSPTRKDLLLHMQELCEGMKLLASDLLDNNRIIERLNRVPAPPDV
As to conditions: at 0.1 µM.

The target in assay [11] is T4, Inhibitor of nuclear factor kappa-B kinase subunit epsilon (Homo sapiens). The following applies: at 1 µM.
Assay [12] has as its target T5, Serine/threonine-protein kinase Nek1 (Homo sapiens) (UniProt Q96PY6).
T5 sequence (whole entry): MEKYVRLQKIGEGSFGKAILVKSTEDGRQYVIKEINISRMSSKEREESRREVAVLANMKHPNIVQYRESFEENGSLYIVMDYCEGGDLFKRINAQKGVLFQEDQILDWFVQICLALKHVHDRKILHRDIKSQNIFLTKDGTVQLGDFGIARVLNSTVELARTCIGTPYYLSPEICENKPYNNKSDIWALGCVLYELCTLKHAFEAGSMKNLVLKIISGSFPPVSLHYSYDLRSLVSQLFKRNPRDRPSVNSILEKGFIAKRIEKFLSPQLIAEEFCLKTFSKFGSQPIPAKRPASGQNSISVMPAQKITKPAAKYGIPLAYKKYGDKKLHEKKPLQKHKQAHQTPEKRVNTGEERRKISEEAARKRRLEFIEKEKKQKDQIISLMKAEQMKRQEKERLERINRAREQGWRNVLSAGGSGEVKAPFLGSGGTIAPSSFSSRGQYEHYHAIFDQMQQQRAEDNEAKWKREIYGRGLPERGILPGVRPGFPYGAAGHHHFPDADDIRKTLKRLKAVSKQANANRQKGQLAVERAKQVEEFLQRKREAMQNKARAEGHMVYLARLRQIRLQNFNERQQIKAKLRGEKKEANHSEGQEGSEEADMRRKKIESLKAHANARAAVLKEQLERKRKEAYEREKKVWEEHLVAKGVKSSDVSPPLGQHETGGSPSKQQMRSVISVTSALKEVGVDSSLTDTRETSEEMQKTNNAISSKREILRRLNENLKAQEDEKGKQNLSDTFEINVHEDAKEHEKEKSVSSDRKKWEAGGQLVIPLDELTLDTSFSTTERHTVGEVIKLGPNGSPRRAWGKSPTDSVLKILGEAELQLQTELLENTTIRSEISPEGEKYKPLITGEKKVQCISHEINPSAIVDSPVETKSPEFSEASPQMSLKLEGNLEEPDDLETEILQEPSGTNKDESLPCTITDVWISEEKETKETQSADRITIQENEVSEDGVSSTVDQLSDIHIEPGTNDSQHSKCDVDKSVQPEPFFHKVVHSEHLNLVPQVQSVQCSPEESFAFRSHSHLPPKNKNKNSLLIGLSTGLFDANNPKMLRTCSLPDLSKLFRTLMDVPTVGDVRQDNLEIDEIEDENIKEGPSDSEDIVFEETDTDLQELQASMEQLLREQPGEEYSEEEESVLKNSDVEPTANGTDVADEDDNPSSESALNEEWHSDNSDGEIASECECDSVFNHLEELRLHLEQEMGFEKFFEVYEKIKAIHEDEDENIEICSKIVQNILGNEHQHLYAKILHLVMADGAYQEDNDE
As to conditions: at 0.1 µM.

The target in assay [13] is T5, Serine/threonine-protein kinase Nek1 (Homo sapiens). As to conditions: at 1 µM.
Assay [14] deals with T6, Serine/threonine-protein kinase Nek2 (Homo sapiens) (UniProt P51955).
T6 sequence (whole entry): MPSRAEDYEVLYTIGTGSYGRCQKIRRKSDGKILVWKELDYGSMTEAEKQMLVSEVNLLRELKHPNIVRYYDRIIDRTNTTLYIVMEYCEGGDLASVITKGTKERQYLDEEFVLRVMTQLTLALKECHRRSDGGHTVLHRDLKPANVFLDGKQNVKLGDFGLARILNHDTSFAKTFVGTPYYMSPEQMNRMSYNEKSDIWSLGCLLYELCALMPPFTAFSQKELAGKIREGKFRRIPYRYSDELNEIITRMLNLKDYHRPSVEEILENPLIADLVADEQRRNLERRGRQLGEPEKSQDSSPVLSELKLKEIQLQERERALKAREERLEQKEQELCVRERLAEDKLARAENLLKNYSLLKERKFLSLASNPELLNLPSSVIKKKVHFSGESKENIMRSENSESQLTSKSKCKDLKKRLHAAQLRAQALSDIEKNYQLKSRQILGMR
As to conditions: at 1 µM.

Assay [15] addresses Serine/threonine-protein kinase Nek6 (Homo sapiens) (UniProt Q9HC98). As to conditions: at 0.1 µM.
Assay [16] shares this target. As to conditions: at 1 µM.
Assay [17] has as its target Serine/threonine-protein kinase Nek7 (Homo sapiens) (UniProt Q8TDX7). The following applies: at 0.1 µM.
Assay [18] has the same target. The following applies: at 1 µM.
The target of assay [19] is T7, Serine/threonine-protein kinase Nek9 (Homo sapiens) (UniProt Q8TD19).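 Also: reported value is the mean percent inhibition of NEK9.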
T7 sequence (whole entry): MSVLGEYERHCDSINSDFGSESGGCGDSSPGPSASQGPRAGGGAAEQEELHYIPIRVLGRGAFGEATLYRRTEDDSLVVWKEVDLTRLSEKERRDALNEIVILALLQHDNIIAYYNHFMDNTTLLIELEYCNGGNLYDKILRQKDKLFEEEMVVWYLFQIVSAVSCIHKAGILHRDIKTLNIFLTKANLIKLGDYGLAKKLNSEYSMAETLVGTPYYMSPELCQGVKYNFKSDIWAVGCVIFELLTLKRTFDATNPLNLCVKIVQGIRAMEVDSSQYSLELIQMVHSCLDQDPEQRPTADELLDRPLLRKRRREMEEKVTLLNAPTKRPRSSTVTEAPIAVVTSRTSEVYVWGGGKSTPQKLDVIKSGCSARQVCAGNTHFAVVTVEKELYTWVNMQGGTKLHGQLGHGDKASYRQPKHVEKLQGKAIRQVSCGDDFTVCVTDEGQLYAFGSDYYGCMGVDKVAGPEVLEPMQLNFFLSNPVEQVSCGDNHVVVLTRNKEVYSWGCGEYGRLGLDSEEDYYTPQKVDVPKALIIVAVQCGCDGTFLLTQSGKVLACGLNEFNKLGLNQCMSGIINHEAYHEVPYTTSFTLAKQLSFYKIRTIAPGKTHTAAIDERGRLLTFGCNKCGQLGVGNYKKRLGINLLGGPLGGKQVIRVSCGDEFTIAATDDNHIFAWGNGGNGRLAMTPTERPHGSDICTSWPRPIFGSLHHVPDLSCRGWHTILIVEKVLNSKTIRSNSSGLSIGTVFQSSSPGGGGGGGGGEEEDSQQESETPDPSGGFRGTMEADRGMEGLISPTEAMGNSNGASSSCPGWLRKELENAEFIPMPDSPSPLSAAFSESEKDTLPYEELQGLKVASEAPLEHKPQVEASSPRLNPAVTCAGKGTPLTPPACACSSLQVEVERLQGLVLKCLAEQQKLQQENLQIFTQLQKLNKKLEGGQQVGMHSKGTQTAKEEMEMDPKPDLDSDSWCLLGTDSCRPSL
As to conditions: at 0.1 µM.

Casein kinase II subunit alpha (Homo sapiens), sequence (P68400 whole entry, looked up): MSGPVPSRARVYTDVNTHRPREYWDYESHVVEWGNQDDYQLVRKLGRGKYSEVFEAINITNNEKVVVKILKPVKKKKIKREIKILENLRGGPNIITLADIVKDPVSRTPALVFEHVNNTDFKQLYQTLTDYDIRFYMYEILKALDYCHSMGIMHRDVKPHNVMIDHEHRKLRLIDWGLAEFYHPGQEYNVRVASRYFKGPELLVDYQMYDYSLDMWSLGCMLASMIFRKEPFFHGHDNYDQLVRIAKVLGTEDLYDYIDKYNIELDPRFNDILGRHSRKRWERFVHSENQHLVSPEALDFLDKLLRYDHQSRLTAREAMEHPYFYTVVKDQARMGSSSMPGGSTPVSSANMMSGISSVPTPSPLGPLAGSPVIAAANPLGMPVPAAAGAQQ
Serine/threonine-protein kinase Nek7 (Homo sapiens), sequence (Q8TDX7 whole entry, looked up): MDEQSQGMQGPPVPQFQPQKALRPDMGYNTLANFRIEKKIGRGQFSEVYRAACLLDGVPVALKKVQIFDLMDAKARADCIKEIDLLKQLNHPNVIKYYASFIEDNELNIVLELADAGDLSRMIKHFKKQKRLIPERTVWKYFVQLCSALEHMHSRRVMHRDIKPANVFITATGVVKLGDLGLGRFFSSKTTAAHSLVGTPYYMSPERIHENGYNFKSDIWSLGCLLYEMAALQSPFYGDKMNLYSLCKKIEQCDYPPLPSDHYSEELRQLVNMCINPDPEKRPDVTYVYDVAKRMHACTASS
Serine/threonine-protein kinase Nek6 (Homo sapiens), sequence (Q9HC98 whole entry): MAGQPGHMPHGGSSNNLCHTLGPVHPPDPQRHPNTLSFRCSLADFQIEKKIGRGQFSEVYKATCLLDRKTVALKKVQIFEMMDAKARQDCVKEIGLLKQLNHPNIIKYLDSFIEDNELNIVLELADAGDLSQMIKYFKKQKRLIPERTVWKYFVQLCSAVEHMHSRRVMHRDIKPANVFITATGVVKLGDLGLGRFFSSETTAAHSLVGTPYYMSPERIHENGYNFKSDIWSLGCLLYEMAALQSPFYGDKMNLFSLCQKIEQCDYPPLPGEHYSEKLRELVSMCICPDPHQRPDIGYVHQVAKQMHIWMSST
Sphingosine kinase 1 (Homo sapiens), sequence (Q9NYA1 whole entry): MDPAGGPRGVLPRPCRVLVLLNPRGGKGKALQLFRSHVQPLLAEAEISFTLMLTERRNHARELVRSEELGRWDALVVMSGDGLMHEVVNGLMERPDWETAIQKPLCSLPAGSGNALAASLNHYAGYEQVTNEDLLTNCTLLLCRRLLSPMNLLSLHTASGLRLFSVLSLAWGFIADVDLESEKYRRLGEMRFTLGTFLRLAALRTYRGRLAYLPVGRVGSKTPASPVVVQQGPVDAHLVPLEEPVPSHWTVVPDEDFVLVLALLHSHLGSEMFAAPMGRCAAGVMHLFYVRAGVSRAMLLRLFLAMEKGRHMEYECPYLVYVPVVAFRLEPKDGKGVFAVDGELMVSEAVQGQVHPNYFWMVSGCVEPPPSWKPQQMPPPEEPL

As for `COc1cc2c(cc1Nc1nc(Nc3ccsc3C(N)=O)c3cc[nH]c3n1)N(C(=O)CN(C)C)CCC2`, the inhibition in [1] was 0.45%; in assay [2], 4.92%; in assay [3], -0.26%; in [4] it was 8.25%; in assay [5], 37.7%; in assay [6] it was -7.1%. Further, the inhibition in [7] was -1.3%; in assay [8], 2.95%; in assay [9] it was -1.2%; in assay [10], -5.2%; in [11], 9.27%; in [12] it was 0.09%. Moreover, the inhibition in assay [13] was 0.97%; in assay [14] it was 6.67%; in assay [15], 1.52%; in assay [16], -0.11%; in assay [17], 1.7%; in [18] it was 9.62%. Besides, in assay [19], the inhibition is 1.89%.

The record behind these values is ChEMBL document CHEMBL1961873, “Compounds: GSK PKIS; Assays: Nanosyn kinase panel” (2012).
